Data published in PubChem BioAssay (EPA / NIEHS).
Active and inactive are the calls of the source. How the source made its calls: active means hit-call score of the fitted dose curve at least 0.9, where 1 is the maximum; inactive means score below 0.9.

Columns and labels:
[1] = APR_HepG2_CellCycleArrest_24hr: Apredica 24-hour HepG2 Assay for Cell Cycle Arrest (AID 2282905); details: imaging, actives raise or lower the signal;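 further: cell cycle arrest scored as ratio of 2N to 4N nuclear DNA content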
Summary of the method: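 Cell cycle arrest is scored from nuclear DNA content measured by high-content imaging of Hoechst 33342-stained HepG2 cells following 24-hour treatment at ten concentrations up to 200 uM, with DMSO as baseline.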

[2] = APR_HepG2_NuclearSize_24hr: Apredica 24-hour HepG2 Assay for Nuclear Size (AID 2282907); details: high-content imaging, actives raise or lower the signal
Summary of the method: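 Compounds in DMSO (final 0.5%) were added to human HepG2 hepatoma cells at ten concentrations up to 200 uM for 24 hr. Fixed nuclei were stained with Hoechst 33342, and nuclear diameter was quantified from automated images.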

[3] = APR_HepG2_CellLoss_24hr: Apredica 24-hour HepG2 Assay for Cell Loss (AID 2282908); details: high-content imaging;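 on AC50: fit in both directions so a hit may be cell loss or gain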
Summary of the method: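 Cell number is quantified by fluorescence imaging of Hoechst 33342-stained nuclei following dosing at 0.39–200 uM in 0.5% DMSO. Curves are fitted in both directions from the DMSO baseline.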

[4] = APR_HepG2_MicrotubuleCSK_24hr: Apredica 24-hour HepG2 Assay for Microtubule CSK Stabilty (AID 2282909); details: HepG2 microtubule cytoskeleton imaging, actives raise or lower the signal
Summary of the method: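 Steps: dose HepG2 for 24 h (0.39–200 uM, 0.5% DMSO); fix 30 min in 3.7% formaldehyde at room temperature; permeabilize; stain alpha-tubulin 60 min; image microtubule cytoskeleton at 20x. Signal change fitted in both directions relative to DMSO.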

[5] = APR_HepG2_MitoticArrest_24hr: Apredica 24-hour HepG2 Assay for Mitotic Arrest (AID 2282910); details: high-content imaging, actives raise or lower the signal
Summary of the method: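 HepG2 cells, 24 h exposure at 0.39-200 uM (10 concentrations, duplicate, 0.5% DMSO). Fixed, stained for phospho-histone H3 with Hoechst; imaged by high-content microscopy, bidirectional fit versus DMSO.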

[6] = APR_HepG2_MitoMembPot_24hr: Apredica 24-hour HepG2 Assay for Mitochondrial Membrane Potential (AID 2282911); details: imaging, actives raise or lower the signal
Summary of the method: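 HepG2 cells exposed 24 h to 0.39–200 uM compounds in duplicate, 0.5% v/v DMSO final. MitoTracker Red CMXRos 250 nM loaded 30 min before formaldehyde fixation; high-content imaging at 20x, bidirectional fit versus DMSO.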

[7] = APR_HepG2_MitoMass_24hr: Apredica 24-hour HepG2 Assay for Mitochondrial Mass (AID 2282912); details: high-content imaging, actives raise or lower the signal
Summary of the method: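 The liver line HepG2 was dosed in duplicate across a 0.39–200 uM series, with final DMSO held at 0.5% v/v, and harvested at 24 hr. High-content imaging measured mitochondrial dye staining.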

[8] = APR_HepG2_CellCycleArrest_72hr: Apredica 72-hour HepG2 Assay for Cell Cycle Arrest (AID 2282914); details: high-content imaging, actives raise or lower the signal
Summary of the method: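 HepG2 cells exposed 72 h in duplicate to 0.39–200 uM compound, 0.5% DMSO final. Formaldehyde-fixed, Hoechst 33342-stained nuclei imaged at 20x, six fields per well; DNA content per valid cell quantified by cell-cycle image analysis, bidirectional fit versus DMSO.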

[9] = APR_HepG2_CellLoss_72hr: Apredica 72-hour HepG2 Assay for Cell Loss (AID 2282915); details: high-content imaging
Summary of the method: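 HepG2 cells exposed 72 h to compound at 0.39–200 uM (10 concentrations, duplicate) in 0.5% DMSO. Fixed with 3.7% formaldehyde and Hoechst 33342-stained. Imaged at 20x; nuclear count gives cell number, fitted bidirectionally versus DMSO.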

[10] = APR_HepG2_p53Act_24hr: Apredica 24-hour HepG2 Assay for p53 Activation (AID 2282913); details: high-content imaging, actives raise or lower the signal;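 further: p53 protein immunofluorescence averaged per cell in HepG2 with Hoechst nuclei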
Summary of the method: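 HepG2 cells exposed 24 h to compounds at 0.39–200 uM in duplicate, 0.5% v/v DMSO final; fixed, permeabilized, stained with anti-p53 antibody and Hoechst 33342; fluorescence imaging; bidirectional curve fit versus DMSO.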

Measured: AC50

COC(=O)c1ccccc1N
not listed: [10]
inactive: all other assays above

c1ccc2c(c1)-c1cccc3cccc-2c13
active: [3] 85.7 µM | [5] 107 µM | [8] 111 µM | [9] 106 µM
not listed: [2]
inactive: all other assays above

C1=Cc2cccc3cccc1c23
not listed: [2]
inactive: all other assays above

Nc1cc(Cl)cc(C(=O)O)c1Cl
not listed: [2]
inactive: all other assays above

Oc1ccccc1Cl
not listed: [10]
inactive: all other assays above

CC(C)N(Cc1ccccc1)C(=O)C(C)(C)C
not listed: [10]
inactive: all other assays above

[O-][Cl+]O
inactive: [1] | [7] | [10] | [8]
active: [3] 70.7 µM | [4] 73.3 µM | [5] 93.6 µM | [6] 62.5 µM | [9] 97.5 µM

Nc1ccc(Cc2ccc(N)cc2)cc1
not listed: [10]
inactive: all other assays above

Cc1ccc([N+](=O)[O-])cc1
not listed: [2]
inactive: all other assays above

OCCOCCO
not listed: [10]
inactive: all other assays above

CN(C)c1ccc(C(=O)c2ccc(N(C)C)cc2)cc1
active: [1] 4.79 µM | [3] 1.64 µM | [4] 0.403 µM | [5] 0.538 µM | [8] 0.639 µM | [9] 1.75 µM
inactive: [2] | [6] | [7]

OCCCBr
not listed: [10]
inactive: all other assays above

Cn1cc(-c2ccccc2)c(=O)c(-c2cccc(C(F)(F)F)c2)c1
active: [1] 57.4 µM | [8] 107 µM | [9] 64.3 µM
not listed: [2]
inactive: all other assays above

O=Cc1ccco1
not listed: [10]
inactive: all other assays above

CCCCCCCCOC(=O)c1ccc(C(=O)OCCCCCCCC)c(C(=O)OCCCCCCCC)c1
not listed: [10]
inactive: all other assays above

CS(=O)(=O)NC(=O)c1cc(Oc2ccc(C(F)(F)F)cc2Cl)ccc1[N+](=O)[O-]
not listed: [10]
inactive: all other assays above

O=[N+]([O-])C(Br)(CO)CO
active: [1] 116 µM | [3] 25.6 µM | [6] 84.6 µM | [9] 35.5 µM
inactive: [4] | [5] | [7] | [8]

COP(=S)(OC)SCN1C(=O)c2ccccc2C1=O
not listed: [2] | [10]
inactive: all other assays above

CO[C@@H]1[C@H](OC(=O)NC(=O)CCl)CC[C@]2(CO2)[C@H]1[C@@]1(C)O[C@@H]1CC=C(C)C
not listed: [2] | [10]
inactive: all other assays above

Nc1ccc(Cl)cc1N
active: [1] 0.162 µM | [8] 1.46 µM | [9] 1.1 µM
not listed: [2] | [10]
inactive: all other assays above

CCCSC(=O)N(CCC)CCC
not listed: [2] | [10]
inactive: all other assays above
